In PubChem BioAssay (NCI):
This is part of a sample that, as a whole, favours compounds with a hit. Of some 83,000 tested, about 20% had one in any assay.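 The endpoint reported here, percent growth, reads 100 for growth as untreated, 0 for no net growth and -100 for all cells dead.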 Unmarked numbers belong to inactive results. Activity calls are given as the source filed them. How the source made its calls: active means growth percent below 10; inactive means the rest.

Assays:
Experiment in all cases: NCI-60 one-dose screen, 48 h (100 = growth as untreated, 0 = no growth, -100 = all killed)
Details in all cases: 10 µM unless noted
[1] = system: HCT-15 colon
[2] = system: HT29 colon
[3] = system: SNB-75 CNS
[4] = system: SNB-19 CNS
[5] = system: U251 CNS
[6] = system: PC-3 prostate
[7] = system: SK-MEL-5 melanoma
[8] = system: UACC-62 melanoma
[9] = system: LOX IMVI melanoma
[10] = system: SK-MEL-28 melanoma
[11] = system: EKVX NSCLC
[12] = system: SN12C renal
[13] = system: UO-31 renal
[14] = system: TK-10 renal
[15] = system: ACHN renal
[16] = system: CAKI-1 renal
[17] = system: CCRF-CEM leukemia
[18] = system: MOLT-4 leukemia
[19] = system: SK-MEL-2 melanoma
[20] = system: A498 renal

COC(=O)C1=C(C(=O)ON)[C@@H]2C=C[C@@]1([C@@H](Cc1ccccc1)Nc1ccccc1)O2 was tested, and the growth [1] was -47.6% (active), the growth [2] was 57.7% and the growth [3] was 108%. It also gave a growth [4] of 104%, a growth [5] of 92.2% and a growth [6] of 101%. The growth [7] was 101%, the growth [8] was 90% and the growth [9] was 77.7%. The growth [10] was 73.3%, the growth [11] was 97.7% and the growth [12] was 81.5%. The growth [13] was 71.1%, the growth [14] was -23.4% (active) and the growth [15] was -95.5% (active). For the same compound, the growth [16] was 86%, the growth [17] was -13.5% (active) and the growth [18] was 7.55% (active).
For C/C=C(\C)C(=O)NC1=CC[C@@]2(C)C(=CCC3C2CC[C@@]2(C)C3CC[C@@H]2C(C)N(C)C)C1=O (some centres undefined), the growth [1] was -32.5% (active), the growth [2] was -19.7% (active) and the growth [3] was 42.3%. For the same compound, the growth [4] was 83%, the growth [5] was 36.3% and the growth [6] was 26.2%. For the same compound, the growth [8] was -16.1% (active), the growth [9] was -53.2% (active) and the growth [10] was -66.5% (active). For the same compound, the growth [19] was 86.5%, the growth [11] was 32% and the growth [12] was 60.6%. For the same compound, the growth [13] was 1.15% (active), the growth [14] was 58.1% and the growth [15] was 65.6%. The growth [16] was 63.6%, the growth [20] was 71.2% and the growth [17] was 15.3%. It also gave a growth [18] of 47%.
With COc1ccc(CC(C)=C(c2ccc(OCCN3CCCCCC3)cc2)c2ccc(OCCN3CCCCCC3)cc2)cc1 the growth [1] was -95.9% (active), the growth [2] was -85% (active) and the growth [3] was -92.9% (active). The growth [4] was -95% (active), the growth [5] was -91.4% (active) and the growth [6] was -87.2% (active). The growth [7] was -97.9% (active), the growth [8] was -97.1% (active) and the growth [9] was -100% (active). For the same compound, the growth [10] was -99.1% (active), the growth [11] was -93.6% (active) and the growth [12] was -92.4% (active). The growth [13] was -98.8% (active), the growth [14] was -87.3% (active) and the growth [15] was -100% (active). The growth [16] was -92.5% (active), the growth [17] was -57.9% (active) and the growth [18] was -67.5% (active).
Cc1cc(C(=O)/C=C/c2ccc[nH]2)ccc1-n1ccc(C(F)(F)F)n1 was tested, and the growth [1] was 84.1%, the growth [2] was 89.9% and the growth [3] was 63.2%. The growth [4] was 85.1%, the growth [5] was 25.9% and the growth [6] was 6.59% (active). The growth [7] was 98.2%, the growth [8] was 84% and the growth [9] was 90.8%. The growth [10] was 100%, the growth [11] was 87.4% and the growth [12] was 63.4%. For the same compound, the growth [13] was -92.1% (active), the growth [15] was 98.9% and the growth [16] was 83.8%. The growth [17] was 13.1% and the growth [18] was 70.6%.
Compound COc1ccc2c(c1)C(=O)CC(c1ccccc1OC)O2 (centres undefined) has a growth [1] of 93.1%, a growth [2] of 107% and a growth [3] of 80.4%. The growth [4] was 98.8%, the growth [5] was 98.4% and the growth [6] was 104%. It also gave a growth [8] of 85.8%, a growth [9] of 89.3% and a growth [10] of 106%. For the same compound, the growth [19] was 102%, the growth [11] was 73.2% and the growth [12] was 94.6%. It also gave a growth [13] of 96.9%, a growth [14] of 169% and a growth [15] of 101%. For the same compound, the growth [16] was 89.2%, the growth [17] was 109% and the growth [18] was 81%.
For COc1cccc(/C=N/NC(=O)c2cnn3c2NC(c2ccccc2)C3)c1Oc1ccccc1 (centres undefined), the growth [1] was 49.8%, the growth [2] was 41.5% and the growth [3] was 60.8%. For the same compound, the growth [4] was 75.4%, the growth [5] was 83.9% and the growth [6] was 72.3%. For the same compound, the growth [7] was 73%, the growth [8] was 62.3% and the growth [9] was 84.5%. The growth [10] was 79.1%, the growth [11] was 93.7% and the growth [12] was 104%. It also gave a growth [13] of 77.4%, a growth [15] of 87% and a growth [16] of 78.2%. The growth [17] was 79.4% and the growth [18] was 75.2%.
Fc1ccc2c(-c3cncn3CCc3ccccc3)c[nH]c2c1 gave a growth [1] of 95.7%, a growth [2] of 85.4% and a growth [3] of 47.7%. The growth [4] was 85.1%, the growth [5] was 91.9% and the growth [6] was 86.8%. It also gave a growth [8] of 73.3%, a growth [9] of 94.8% and a growth [10] of 98.8%. It also gave a growth [19] of 94.1%, a growth [11] of 79.4% and a growth [12] of 77%. For the same compound, the growth [13] was 68.1%, the growth [14] was 135% and the growth [15] was 96.7%. For the same compound, the growth [16] was 75.2%, the growth [20] was 64.1% and the growth [17] was 79.4%. The growth [18] was 91.2%.
With Nc1c(C(=O)Nc2cccc3cnccc23)sc2nc3c(cc12)C(=O)CCC3 the growth [1] was 70.9%, the growth [2] was 79.9% and the growth [3] was 88.5%. It also gave a growth [4] of 66.6%, a growth [5] of 95.7% and a growth [6] of 75.9%. The growth [7] was 47.6%, the growth [8] was 43.1% and the growth [9] was 91.6%. It also gave a growth [10] of 85.1%, a growth [11] of 91.6% and a growth [12] of 89.2%. For the same compound, the growth [13] was 81.8%, the growth [14] was 104% and the growth [15] was 101%. The growth [16] was 77.8%, the growth [17] was 64.6% and the growth [18] was 102%.
